The text below walks through data of the OligoGym collection.
Further: reference of the scale not given here.

In one test the target is STRA6. Briefly: pooled miR-30 sensor sort-seq; sequence = guide strand. The note with it: shRNA.
The sequence TCAATCTTCAAGAAGTTTCGGT returned a sensor-assay potency score (higher = more potent) of 0.639. Same read-out and setting: the value for TAGTACTTGTAGATCTTGGGCA was 0.389; that for TTTCTTTCTCCAGAACCCCTGC was -0.557; that for TTGGAGGTGTGGTAGCTGCTTC was -0.709. As for TTCCTCAGAGTAGCTGCTCTGC, the sensor-assay potency score (higher = more potent) is -1.09. Still for that read-out and setting: to TTTCGGTACGTGTAGTAGCCGG belongs -0.648; to TAGATGCAGTGTCTCAAGCAGA, -0.804; to TAGGCACTGAAGCTCATCCAAC, -1.34.

As for TGAGATGTAGCACACTTCCAGA, the sensor-assay potency score (higher = more potent) is -1.21. Sequence TTCGGTACGTGTAGTAGCCGGG displayed a sensor-assay potency score (higher = more potent) of -0.203. Still for that read-out and setting: to TGTAGCTGAAAGCACCAGCTTC belongs -0.655; to AACAGTCCCAGTATCTTCCAGG, -0.995.

The next test concerns the target STRADB. The description is as above. The note with it: shRNA.
As for TTCTGTAACAGCATCTGAGTTC, the sensor-assay potency score (higher = more potent) is -0.403. Same read-out and setting: to TCTGACTTCACATTATACCCAT belongs 0.302; to ATCTTGTTGCAAACAGAGCTGT, -0.583; to TTGCAAACAGAGCTGTACCAAG, -0.672.
